# Screening data as filed in PubChem BioAssay.
# ADAM17 inh: ADAM17 inhibitors, primary screen, biochemical, QFRET | inhibition, % at 6.95 µM | Disintegrin and metalloproteinase domain-containing protein 17 (Homo sapiens), P78536 | recombinant ADAM17, EDANS/DABCYL FRET peptide cleavage | hit rate 0.83% among 370,000;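 active = inhibition above the mean of compounds lying between control limits plus 3 SD, set per campaign, cut at about 8.5% in these data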;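 note: 0% = DMSO-only wells as the low control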
# PLCg1 inh: PLC-gamma1 enzyme inhibitors, primary screen, biochemical, fluorescence, purified enzyme. 1-phosphatidylinositol 4,5-bisphosphate phosphodiesterase gamma-1 (Homo sapiens), P19174. fluorogenic substrate. hit rate 0.84% among 370,000. inhibition, % at 12.2 µM; in the data active = inhibition above about 9.5%
# ADAM10 inh: human ADAM10 inhibitors, primary screen, biochemical, QFRET, HTS; AID 720582, 2013; hit rate 0.62% among 370,000; recombinant ADAM10, EDANS/DABCYL FRET peptide cleavage, 3 h; inhibition, % at 7 µM; Disintegrin and metalloproteinase domain-containing protein 10 (Homo sapiens), O14672;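 active = inhibition above a per-campaign cutoff equal to the mean of compounds falling between control-based bounds plus 3 SD, cut at about 20% in these data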;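 note: 0% = DMSO wells while the 100% control is not disclosed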
# sPLA2-III inh: human group III sPLA2 inhibitors, primary screen, biochemical, QFRET, BODIPY PC-A2 liposome substrate; hit rate 0.56% among 370,000; AID 743126, 2013; QFRET BODIPY PC-A2 liposome hydrolysis, fluorescence; inhibition, % at 12.2 µM;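 active = inhibition above mean plus 3 SD of compounds lying within the high and low control bounds, cut at about 19% in these data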;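 note: 0% = median of test compound wells and 100% = no enzyme DMSO wells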
# PLCb3 inh: human PLC-beta3 inhibitors, primary screen, biochemical, fluorescence; 1-phosphatidylinositol 4,5-bisphosphate phosphodiesterase beta-3 (Homo sapiens), Q01970; Purified PLC-beta3, fluorogenic substrate; inhibition, % at 12.2 µM; hit rate 0.18% among 370,000; AID 720704, 2013; in the data active = inhibition above about 11%;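 note: 0% = median of compound wells on plate and 100% = full blocker control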
# KLK7 zymogen act: proKLK7 zymogen activators, primary screen, biochemical, fluorescence intensity. Kallikrein-7 (Homo sapiens), P49862. AID 652039, 2013. purified proKLK7, EDANS-DABCYL substrate fluorescence; 100% is mature enzyme control, 0% vehicle. hit rate 0.9% among 370,000. activation, % at 7 µM;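 active = activation above the mean of all tested compounds plus 3 SD, computed per campaign excluding outliers beyond control limits, cut at about 13% in these data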
# proKLK7 act conf: proKLK7 zymogen activators, confirmation, biochemical, fluorescence intensity, triplicate; shares compounds with KLK7 zymogen act; purified proKLK7, EDANS-DABCYL substrate fluorescence; scaled: vehicle 0, mature enzyme 100; activation, % at 7 µM; hit rate 68% among 3,200;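 active = activation, as change over the incubation, above the mean of all tested compounds plus 3 SD, cut at about 13% in these data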
# EDANS interfere: EDANS-DABCYL substrate optical interference, artefact control for kallikrein-7 zymogen activator project, biochemical, fluorescence intensity, high throughput. shares compounds with KLK7 zymogen act. AID 686952, 2013. hit rate 80% among 3,200. no enzyme, 4 h; solvent 0%, active enzyme control 100%. activation, % at 7 µM;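 active = activation above the all-compound mean plus 3 SD, ignoring values outside control-based bounds, cut at about 4.8% in these data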;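 note: value is the 4 h activation minus the activation read at time zero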
# EDANS interf: optically interferes with EDANS-DABCYL fluorescence, kallikrein-7 activator counter-screen. EDANS-DABCYL peptide fluorescence interference, no enzyme. hit rate 20% among 250. EC50, µM. shares compounds with KLK7 zymogen act;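 active = compounds that raise the fluorescence signal in this interference counterscreen, with EC50 at or below 10 µM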;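 note: intact quenched peptide substrate alone read at 355 nm excitation and 520 nm emission; signal is fluorescence gain from T0 to T4 after four hours at room temperature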
# * = called active by the depositor; i = inactive; . = not tested or not shown. This is a sample that favours compounds with a hit; in the whole collection about 3.4% have one here.
SMILES,ADAM17 inh,PLCg1 inh,ADAM10 inh,sPLA2-III inh,PLCb3 inh,KLK7 zymogen act,proKLK7 act conf,EDANS interfere,others
CCOC(=O)c1c2ccc(OCC(=O)NN)cc2n2ccccc12,-157,i,-451,7,i,49*,-27,-33,
CC(=O)Nc1cc(-c2ccccc2N(C)C)cn2c(-c3ccccc3)cnc12,-20,-98,-75,-6,-126,1,.,.,
CC1CN(C(=O)c2cc3c(=O)n4ccccc4nc3s2)CC(C)O1 (stereo not drawn),i,i,i,5,i,26*,42*,40*,
CCOc1ccccc1C(=O)N/N=C/c1coc2ccc(C)cc2c1=O,-1,-11,-13,-6,-15,24*,58*,54*,
Nc1ccc(-c2ncc(-c3ccccc3)o2)cc1,i,i,i,2,i,21*,7,3,
N#Cc1ccc(COC(=O)c2ccccn2)cc1,1,-3,-7,2,-3,0,.,.,
COc1ccc(CCNC(=O)COC(=O)c2ccco2)cc1OC,-6,-2,2,3,-2,0,.,.,
COc1ccccc1C(=O)Oc1ccc2c(c1)O/C(=C\c1ccncc1)C2=O,0,-330,-12,-27,-388,15*,36*,38*,
CSc1ccc(/C=C/C(=O)OCC(=O)NC2CCS(=O)(=O)C2)cc1 (stereo not drawn),-310,-346,i,12,-438,23*,20*,16*,EDANS interf=>69
Nc1cnnc(N/N=C\c2ccccc2)c1Cl,-216,-185,i,-1,-243,13*,2,3,
N#CCC(=O)Nc1ccc(C(=O)OCC(=O)C23CC4CC(CC(C4)C2)C3)cc1,-2,4,-7,-37,-10,1,.,.,
CC(C)(C)c1csc(NC(=O)Cc2ccc(S(=O)(=O)N3CCOCC3)s2)n1,0,-12,0,-66,-9,0,.,.,
Cc1cc2oc3cc(NCCC4CCCN4C)ccc3c(=O)c2cc1C (stereo not drawn),i,i,i,-13,i,62*,68*,64*,
Cc1ccc2nc(-c3cccc(Cl)c3)c(Cc3ccccc3C(F)(F)F)n2c1,-6,-4,-14,0,-4,1,.,.,
N#CCSc1nc2c(cc1C#N)CCCCCC2,-44,i,-181,-14,i,15*,34*,33*,
CN(C(=O)CN1C(=O)c2cccc(N)c2C1=O)C1CCCCC1,-151,i,i,-15,i,109*,74*,76*,
CC1CCCC(C)N1CCCNC(=O)C1CCCN(S(=O)(=O)N2CCCCC2)C1 (stereo not drawn),-2,-1,-4,11,1,0,.,.,
CCOCC(=O)Nc1ccc(-c2cn3cccnc3n2)cc1,i,i,i,4,i,39*,67*,79*,
N#Cc1cnn2c(-c3ccc(Cl)cc3Cl)ccnc12,-227,i,i,1,i,20*,21*,22*,
CCOc1ccc(NC(=O)COc2ccc(C(=O)NC(C)c3ccc(S(N)(=O)=O)cc3)cc2OC)cc1 (stereo not drawn),-2,2,-9,-2,-8,0,.,.,
Cc1ccc(SCc2cc(=O)n3[nH]c(C)nc3n2)cc1,-5,-1,-2,5,-4,0,.,.,
C[C@@H]1CN([C@H](C)CO)C(=O)CCCn2cc(nn2)CO[C@H]1CN(C)S(=O)(=O)c1ccc(Cl)cc1,-4,1,-14,1,-2,0,.,.,
COc1ccccc1C=NNC(=O)c1ccncc1,1,-3,1,-3,2,1,.,.,
O=C(O)CCN1C(=O)/C(=C/c2cccc(OCc3ccc(F)cc3)c2)SC1=S,-3,-2,4,-8,-2,.,.,.,
Cc1ccc(S(=O)(=O)Nc2c(C)nn(C)c2C)c(C)c1,-1,-1,-3,-4,-2,0,.,.,
SMILES,ADAM17 inh,PLCg1 inh,ADAM10 inh,sPLA2-III inh,PLCb3 inh,KLK7 zymogen act,proKLK7 act conf,EDANS interfere,others
N=c1c(C(=O)NCCN2CCOCC2)cc2c(=O)n3ccccc3nc2n1CCCN1CCOCC1,-381,-269,i,9,-437,14*,4,5.0*,
Cc1ccc(-c2nc3ncccc3o2)cc1NC(=S)NC(=O)c1ccco1,1,-2,-6,4,-2,0,.,.,
Cc1ccsc1/C=C1\Oc2cc(O)ccc2C1=O,-7,i,-22,-50,i,15*,21*,24*,
Cc1ccc(C)c(OCC(=O)Nc2ccc(S(=O)(=O)Nc3ncccn3)cc2)c1,-6,-2,3,-8,-8,0,.,.,
CSC[C@H](NC(=O)COc1cc2c(c3oc(=O)cc(C)c13)CCC(C)(C)O2)C(=O)O,i,i,i,1,i,24*,60*,64*,
CCOC(=O)N1CCN(C(=O)c2cc3c(=O)n4ccccc4nc3s2)CC1,-239,-258,i,2,-344,17*,90*,78*,
CCCC(=O)Nc1ccccc1NC(=O)c1ccc(OC(C)=O)cc1,-2,1,5,-2,-5,0,.,.,
CN(C)C(CNC(=O)CCc1nc2sc3c(c2c(=O)[nH]1)CCCC3)c1ccccc1 (stereo not drawn),-12,-12,-27,3,-13,0,.,.,
CCc1cc(C(=O)N2CCN(C(=O)c3ccco3)CC2)sc1C,-6,4,-3,4,-6,0,.,.,
Cc1cc(C([O-])=C(C(=S)Nc2ccccc2)[n+]2ccccc2)c(C)n1-c1ccccc1,-4,-18,-22,-1,-30,-1,.,.,
COc1cc(-c2nc3ccc(N4CCN(C)CC4)cc3[nH]2)cc(OC)c1OC,i,i,i,0,i,81*,64*,70*,
